Most compounds without a hit are left out; they make up all but 0.49% or so of the library.
Vif-APOBEC3F blk: inhibitors of Vif-A3F interaction | Potency, µM (doses to about 46.1 µM), without a hit: top-dose activity, negative = active | HeLa A3F-eYFP + Vif (tagged APOBEC3F with the HIV-1 protein that degrades it), YFP fluorescence increase | actives 0.2% (n = 390,000); also: potency is read from the fitted curve at half-maximal effect; % of control where 0% means no effect; nearly all actives have a fitted effect of over 65% in size
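HeLa cells stably expressing A3F-eYFP plus Vif, plated and incubated overnight at 37 deg C, then exposed to compounds overnight at 37 deg C. Blocked degradation read as raised yellow fluorescence (Ex 488/Em 500-530).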
Vif-APOBEC3G blk: inhibitors of Vif-APOBEC3G interaction; HeLa A3G-eYFP + Vif (tagged APOBEC3G with the HIV-1 protein that degrades it), YFP fluorescence, overnight; Q9HC16; Potency, µM (doses to about 46.1 µM), for the others: at the top dose activity, negative = active, most hits filed as inhibitors; actives 0.076% (n = 410,000); also: potency is read from the fitted curve at half-maximal effect; % is scaled to controls: 0 for no effect and ±100 for the full control effect; nearly all actives have a fitted effect of over 60% in size
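Read-out is eYFP fluorescence (Ex 488/Em 500-530) from Vif-expressing HeLa A3G-eYFP cells; more signal means A3G escaped Vif-mediated degradation. Cells plated overnight, compound pinned in, incubated overnight at 37 deg C.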
PGK inhibitor: inhibitors of T. brucei phosphoglycerate kinase. P07378. PGK/GAPDH coupled, Kinase-Glo luminescence, 60 min. Potency, µM (series often up to 57.5 µM), for inactives: at the top dose activity change, negative = inhibition, actives largely listed as inhibitors. actives 0.043% (n = 380,000); also: potency is read from the fitted curve at half-maximal effect; % is scaled to controls: 0 for no effect and ±100 for the full control effect; nearly all actives have a fitted effect of over 60% in size
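Recombinant glycosomal PGK reaction used 1,3-bisphosphoglycerate generated in-well by GAPDH (100nM final) in 100mM TEA pH 7.6, 5mM MgCl2, 0.01% Tween-20. After 60 minutes at room temperature, ATP was read by Kinase-Glo Plus luminescence end-point.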
mIDH1 inhibitor: inhibitors of human mutant IDH1 R132H; IDH1-R132H enzyme, NADPH consumption, diaphorase/resazurin fluorescence; actives 0.093% (n = 390,000); Potency, µM (series often up to 76.6 µM), inactives show at the highest dose activity change, negative = inhibition, most hits filed as inhibitors; also: potency is read from the fitted curve at half-maximal effect; % is scaled to controls: 0 for no effect and ±100 for the full control effect; nearly all actives have a fitted effect of over 65% in size
Target sequence (O75874 whole entry R132H, stated change not applied): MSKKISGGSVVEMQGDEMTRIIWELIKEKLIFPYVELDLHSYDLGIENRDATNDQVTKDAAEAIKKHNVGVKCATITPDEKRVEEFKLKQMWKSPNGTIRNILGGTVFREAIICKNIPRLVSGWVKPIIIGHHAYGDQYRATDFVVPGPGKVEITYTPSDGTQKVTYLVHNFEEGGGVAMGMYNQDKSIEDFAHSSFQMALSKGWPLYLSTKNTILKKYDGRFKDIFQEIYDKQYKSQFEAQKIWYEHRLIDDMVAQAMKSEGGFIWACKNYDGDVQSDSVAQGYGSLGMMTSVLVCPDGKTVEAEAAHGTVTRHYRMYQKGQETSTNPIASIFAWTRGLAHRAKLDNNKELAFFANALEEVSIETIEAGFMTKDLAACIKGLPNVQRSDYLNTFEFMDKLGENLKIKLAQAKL
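IDH1-R132H (0.5 ug/mL dispensed) in pH 7.5 Tris buffer was preincubated 30 min with compound, then given a substrate mix of 0.016 mM NADPH and 2 mM alpha-KG for 80 min at room temperature; remaining NADPH was read by diaphorase/resazurin fluorescence.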
LDHA block: LDHA (human) enzyme inhibition. P00338. purified LDHA, NADH/diaphorase-resazurin fluorescence; active compounds read low. activity change, % (values are at about 110 or 230 µM). actives 0.15% (n = 480,000). AID 1347041; in the data active = activity change below about -30%; inconclusive = mostly about -25% to -30%;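 also: plate controls were DMSO wells for no effect and wells without enzyme for full effect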
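Human LDH5 (2 nM) was incubated with 0.06 mM NADH and 0.2 mM pyruvate for 5 min at room temperature in Tris pH 7.4. Remaining NADH was coupled through diaphorase/resazurin, and resorufin fluorescence was read at 0 and 20 min.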
Pin1 inhibitor: inhibitors of human Pin1. Pin1 FP peptide displacement, HiFluor488, 10 min. actives 0.009% (n = 390,000). Potency, µM (series often up to 115 µM), without a hit: at the highest dose activity, negative = inhibition, hits mostly inhibitors; active = well fitted inhibition curve with a large enough effect in the polarisation, with a control signal flat, not every such curve was filed as active; inconclusive = small, poorly fitted or top-dose-only effect, or effect the other way, or a change in a side signal; inactive = no such curve, though single readings can be large or run the other way; the % refers to the polarisation; also: potency is read from the fitted curve at half-maximal effect; % is scaled to controls: 0 for no effect and ±100 for the full control effect
An asterisk follows results filed as active; i = inactive; ? = inconclusive; · = no result shown. Unless noted, calls follow the shape of the dose curve; as a rule, active = well fitted curve in the direction sought with a large enough effect; inconclusive = small, poorly fitted or top-dose-only effect, or another doubt; inactive = no such curve, though single readings can be large; an effect the other way counts as inactive or inconclusive.

SMILES	Vif-APOBEC3F blk	Vif-APOBEC3G blk	PGK inhibitor	mIDH1 inhibitor	LDHA block	Pin1 inhibitor
O=C1/C(=C/c2ccc(O)cc2)SC(=S)N1CC1CCCO1 (configuration not stated)	22µM*	-1%	-6%	0%	8	?
CCOC(=O)c1c(-c2ccc(C)o2)csc1NC(=O)CN1CCCCC1	2%	-1%	-2%	-1%	2	7%
COc1ccccc1OCC(=O)Nc1ccc(C(=O)Nc2ccccc2C(=O)O)cc1	1%	-5%	-6%	16%	-4	·
COc1cc(OC)c(C2Nc3cccc4cccc(c34)N2)c(OC)c1	11µM*	-1%	-2%	19%	6	-5%
Cc1cccc2c(-c3ccccc3)c(-c3ccccc3)[nH]c12	·	·	·	·	8	·
Cn1cccc1/C=C1\CC(C(C)(C)C)C/C(=C\c2cccn2C)C1=O (configuration not stated)	?	7.9µM*	14%	1%	6	?
O=C(O)COc1ccc2nsnc2c1Cl	3%	0%	i	0%	-5	-7%
CC1CCC(N2CCN(S(C)(=O)=O)CC2)CC1 (configuration not stated)	-4%	0%	1%	13%	-34*	-2%
CCCn1nc(C(=O)OCC(=O)N2CCCc3ccccc32)c2ccccc2c1=O	·	·	·	·	-31*	·
CC(=O)Nc1ncnc2c1c(-c1ccc(Cl)cc1)nn2C(C)(C)C	0%	-20%	-5%	-4%	1	0%
c1cncc(-c2nc(NCc3cccs3)c3ccccc3n2)c1	18µM*	-8%	-8%	-3%	-10	4%
O=c1[nH]c2ccccc2nc1/C=C(\O)c1cccs1	10µM*	?	2%	7%	-9	?
O=c1oc(/C=C/c2ccc([N+](=O)[O-])s2)nc2ccccc12	28µM*	-18%	-8%	-6%	-6	12%
O=[N+]([O-])c1cccc(/C=N/OCc2ccccc2Cl)c1	·	·	·	·	5	·
O=C(CN1CCN(C(=O)c2ccco2)CC1)Nc1ccccc1	7%	2%	6%	-8%	-4	3%
N#C/C(=C/c1ccc(N2CCCCCC2)o1)c1cccc(F)c1	5µM*	?	6%	4%	15	?
CC(C)COc1ccc(-c2nn(-c3ccccc3)cc2/C=C2/SC(=S)N(CC(=O)O)C2=O)cc1	17%	0%	-6%	-7%	-2	-22%
CC(C)CCNC(=O)c1ccc2c(c1)NC(=O)C(CS(=O)(=O)Cc1cccc(Br)c1)N2 (configuration not stated)	11µM*	?	-9%	6%	6	54%
Cc1cc(N2CCCC2)ccc1/C=C1/C(=O)N(C)C(=S)N1C	11µM*	?	-9%	0%	10	?
COc1ccc(OC)c(S(=O)(=O)Nc2ccc(-c3ccc(N4CCC(C)CC4)nn3)cc2)c1	·	·	·	·	16	·
CN1CCN(CC(=O)Nc2ccccc2Sc2ccccc2)CC1	6%	0%	1%	15%	-33*	-7%
COC(=O)CCC(=O)OC1(C)C(=O)C2=COC(c3ccc(OC)cc3)=CC2=C(Br)C1=O (configuration not stated)	-3%	-2%	16µM*	9%	11	?
Nc1c(C(=O)O)cnc2c(-c3ccc(Cl)cc3)cnn12	12%	-5%	32µM*	-1%	0	-1%
Nc1ccc2nc3c(=O)n(C4CCCCC4)c(=O)[nH]c3nc2c1	13µM*	?	-13%	1%	8	·
CN1C2CCC1/C(=C/c1cccn1C)C(=O)/C2=C\c1cccn1C	22µM*	?	-4%	8%	3	?
O=C(/C=C/c1cccs1)Nc1nc(-c2ccccc2)cs1	-6%	7%	-5%	-2%	-8	3%
O=C(CN1CCN(CC(=O)Nc2ccccc2C(=O)c2ccccc2)CC1)Nc1ccc(F)cc1	·	·	·	·	-32*	·
CC(Cc1cccs1)N(Cc1ccccc1)C(=O)c1cccc(S(=O)(=O)N2CCCC2)c1 (configuration not stated)	·	·	·	·	5	·
CCN1C(=O)/C(=C\C=C\c2ccccc2[N+](=O)[O-])SC1=S	?	0%	-8%	6%	4	1%

Bioassay records deposited in PubChem by National Center for Advancing Translational Sciences (NCATS).
